Reference: PubChem BioAssay (NCI)
The panel holds about 83,000 compounds, 20% with a hit somewhere; the sample as a whole holds those more often.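 The test compound was applied at a single concentration to cells in 96-well plates for 48 hours, and percent growth was recorded.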 Calls of active or inactive are those of the source. How the source made its calls: active means growth percent below 10; inactive means the rest.

Each compound was assayed on MDA-MB-468 breast (assay: NCI-60 one-dose screen, 48 h (100 = growth as untreated, 0 = no growth, -100 = all killed)). Conditions: 10 µM unless noted.

Row | SMILES | growth
1 | COCCn1cc(-c2csc(-c3c[nH]c4ccc(Br)cc34)n2)c2cccnc21 | 0.403% (active)
2 | O=C(CSc1nc2ccccc2c(=O)n1-c1ccccc1)Nc1ccc(S(=O)(=O)Nc2nccs2)cc1 | 56.4% (inactive)
3 | NNc1nc(-c2cccnc2)nc2c1sc(=S)n2-c1ccccc1 | 115% (inactive)
4 | CCCCCCCCCCC[C@@H](C[C@H]1OC(=O)[C@H]1CCCCCC)OC(=O)[C@@H](CC(C)C)NC=O | 101% (inactive)
5 | O=C(CCSc1nnc2n(Cc3ccccc3)c(=O)c3c4c(sc3n12)CCCC4)N1CCN(c2ccccc2)CC1 | 101% (inactive)
6 | Cc1nc2sc(C(=O)Nc3ccccc3)c(N)c2cc1C(C)O (configuration not stated) | 28.6% (inactive)
7 | CC1(C)CC(=O)C2=C(C1)N(c1ccc(F)cc1F)C(N)=C(C#N)C2c1cc(Br)ccc1F (configuration not stated) | 92.9% (inactive)
8 | COc1ccc(-c2nc(N3CCN(C(=O)C4CCCCC4)CC3)c3c4c(sc3n2)CCCC4)cc1 | -17.4% (active)
9 | Cc1c(Cn2c(C)nc3c(C(=O)O)cc(N4CCOCC4)cc32)cccc1C(F)(F)F | 104% (inactive)
10 | CCCCCCCCCCCCCC[n+]1ccc(C(N)=O)cc1 | -40.6% (active)
11 | CCCCCCCCCCCCCCCCNC(=S)N/N=C/c1ccc(O)cc1O | 57.1% (inactive)
12 | N#Cc1cccc(/C=C(/C(=O)c2ccccc2)c2ccccc2)c1 | 48.9% (inactive)
13 | CC(=O)c1nn(-c2ccccc2)/c(=N\N=C\c2coc3ccc(F)cc3c2=O)s1 | 115% (inactive)
14 | COc1ccc(C/C(C)=C(\c2ccc(O)cc2)c2ccc(OCCN3CCCC3)cc2)cc1 | 124% (inactive)
15 | NC(=O)N/N=C/c1ccc(Br)o1 | 109% (inactive)
16 | Cn1ccnc1C(=O)C(=O)Nc1ccc(CC(=O)Nc2ccccc2)cc1 | 109% (inactive)
17 | C=C1C(=O)O[C@H]2[C@H]1CC/C(C(=O)NCCOCCOCC(=O)Nc1ccc(OC)c(C(N)=O)c1O)=C\CC[C@@]1(C)O[C@@H]21 | 77.8% (inactive)
18 | Cc1cc(=O)oc2cc(OC(=O)N3CCN(C)CC3)ccc12 | 107% (inactive)
19 | C=C(C(N)=O)C(N)C(=O)O (configuration not stated) | 121% (inactive)

Row | SMILES | growth
20 | CCOC(=O)Cn1c(C)c(/C=N/NC(=O)c2cc3c(ccc4ccccc43)o2)c2ccccc21 | 16.1% (inactive)
21 | CCCCCn1ncc(-c2c(O)c(O)cc3c(O)c(-c4c(C)cc5c(-c6cnn(CCCCC)n6)c(O)c(O)cc5c4O)c(C)cc23)n1 | -2.7% (active)
22 | Cc1nc2sc(C(=O)Nc3cccc4ccccc34)c(N)c2cc1C(=O)/C=C/c1ccccc1 | -3.46% (active)
23 | CC1(C)CC[C@]2(C(=O)N[C@H](CO)Cc3ccccc3)CC[C@]3(C)C(=CC[C@@H]4[C@@]5(C)CCCNC(C)(C)[C@@H]5CC[C@]43C)[C@@H]2C1 | 37.8% (inactive)
24 | O=C1/C(=C\c2cccn2Cc2ccccc2)c2ccccc2N1c1c(Cl)cccc1Cl | -77.5% (active)
25 | CC(=O)Nc1ccccc1-c1nc2ccccc2s1 | 93% (inactive)
26 | CCCN(CCC)c1ccc(/C=C/c2ccc3cc(OCC)ccc3n2)cc1 | 74.1% (inactive)
27 | COc1ccc(Cn2cnc3cc(C(=O)Nc4cccc5ccccc45)ccc32)c(OC)c1 | -31.6% [30 µM] (active)
28 | Cc1cc(C(=O)/C=C/c2ccc[nH]2)ccc1-n1ccc(C(F)(F)F)n1 | 90.2% (inactive)
29 | CC1CCC(C(C)(C)[N+](C)(C)C)CC1 (configuration not stated) | 120% (inactive)
30 | CC(=O)C1=C(C)NC(NNc2ccccc2)=NC1c1ccc([N+](=O)[O-])cc1 (configuration not stated) | 92.3% (inactive)
31 | Oc1ccccc1C=NCC1CCC(CN=Cc2ccccc2O)CC1 (configuration not stated) | 74.4% (inactive)
32 | NC(=O)C(O)(c1ccccc1)c1ccccc1 | 95.1% (inactive)
33 | COc1ccc(/C=C/C(=O)c2ccc(-n3cc(CN4CCN(c5cc6c(cc5F)c(=O)c(C(=O)O)cn6C5CC5)CC4)nn3)cc2)cc1 | 26.3% (inactive)
34 | Cc1ccc(C(=O)Nc2ccc(CN3CCN(C)CC3)c(C(F)(F)F)c2)cc1C#Cc1cnc(N)c2ccccc12 | -61.7% (active)
35 | COc1cccc(CNCCN2C(=O)c3ccc4c5c(ccc(c35)C2=O)C(=O)N(CCNCc2cccc(OC)c2)C4=O)c1 | 89.9% (inactive)
36 | Clc1ccccc1[C@@H]1C[C@@H]2Cc3cc(Br)c4ccccc4c3N1O2 | 4.19% (active)
37 | COc1ccccc1Nc1nc(-c2cc3cccc(C(F)(F)F)c3oc2=O)cs1 | -2.43% (active)
